Assay outcomes from PubChem.
Most compounds without a hit are left out; they make up all but 2.5% or so of the library.
c-Myc SMM – binds human c-Myc on microarray; calls only; small molecule microarray, His-c-Myc binding, anti-His fluorescence; 17,000 compounds, 1.5% hits; P01106;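 active = spot fluorescence over background with P-value below 7% in all four replicate spots, showing protein binding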;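 also: score is binary with 100 for all four spots passing and 0 otherwise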
mut p53 SMM – mutant p53 (human) binding. 17,000 compounds, 0.4% hits. calls only. AID 624136. small molecule microarray binding, anti-GST fluorescence;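 active = compounds whose four printed spots each glow above background more than chance allows, each with a p-value under 7%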
STAT3 binder – STAT3 (human) binding | P40763 | Small molecule microarray, His-STAT3 binding, anti-His fluorescence | calls only | 17,000 compounds, 0.2% hits | AID 624138;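 active = compounds whose four printed spots each show fluorescence over background unusually high for their array block, chance value under 7%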
NFkB SMM – binders of human NF-kappa-B p105 | 17,000 compounds, 1.3% hits | Small molecule microarray, anti-His fluorescence binding | P19838 | calls only;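 active = spot fluorescence over background significantly raised, with a chance value under 7% in all four replicate spots of the compound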;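 also: probe protein is his-tagged human p50 processed subunit at 1 µg/ml; raw spot fluorescence signals with no normalization applied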
Active calls of the source: *; i = inactive; + = active, no number.

SMILES | c-Myc SMM | mut p53 SMM | STAT3 binder | NFkB SMM
COC(=O)C(CC#Cc1ccc2c(c1)[C@]1(C(=O)N2)[C@H](C(=O)N2CCCCCCC2)[C@H]2C(=O)O[C@H](c3ccccc3)[C@H](c3ccccc3)N2[C@@H]1c1ccc(OCCO)cc1)C(=O)OC | i | + | i | i
COC(=O)c1ccc([C@H]2C=C(C(=O)N3CCN(Cc4ccc5c(c4)OCO5)CC3)O[C@@H](OCc3ccc(CO)cc3)C2)cc1 | i | i | i | i
CC(C)NC(=O)N(C)C[C@H]1OCCCC[C@H](C)Oc2ccc(NC(=O)c3ccncc3)cc2C(=O)N([C@@H](C)CO)C[C@H]1C | i | i | i | i
C[C@H](CO)N1C[C@H](C)[C@@H](CN(C)Cc2ccncc2)Oc2ccc(N(C)C)cc2CC1=O | i | i | i | i
CCCCn1c2ccccc2c2nnc(SCCN3CCOCC3)nc21 | i | + | i | i
Cc1noc(C)c1NC(=O)N(C)C[C@H]1Oc2ccc(NC(=O)Nc3ccc(F)cc3)cc2C(=O)N([C@@H](C)CO)C[C@H]1C | i | i | i | i
C[C@@H]1CCCCO[C@H](CN(C)C(=O)CCC(F)(F)F)[C@@H](C)CN([C@H](C)CO)C(=O)c2cc(NC(=O)CCC(F)(F)F)ccc2O1 | + | + | i | +
O=C(Cn1cc(CN2C(=O)COC[C@H]2c2ccccc2)nn1)Nc1nccs1 | i | + | i | i
CCCN(C)C[C@H]1OCCCC[C@H](C)Oc2ccc(NS(=O)(=O)c3ccc(OC)cc3)cc2C(=O)N([C@H](C)CO)C[C@H]1C | i | + | i | i
C[C@@H]1CN([C@@H](C)CO)C(=O)c2cc(NC(=O)Nc3ccc4c(c3)OCO4)ccc2O[C@H]1CN(C)C(=O)Nc1ccc(F)cc1 | i | i | i | i
CC(C)NC(=O)N(C)C[C@H]1OCCCC[C@@H](C)Oc2ccc(NC(=O)Nc3ccc(C(F)(F)F)cc3)cc2C(=O)N([C@@H](C)CO)C[C@H]1C | + | i | i | +
C[C@@H]1CCCCO[C@@H](CN(C)C(=O)Nc2ccc(C(F)(F)F)cc2)[C@H](C)CN([C@@H](C)CO)C(=O)c2cc(NC(=O)c3ccncc3)ccc2O1 | + | i | i | +
C[C@@H]1CCCCO[C@H](CN(C)C(=O)CCC(F)(F)F)[C@H](C)CN([C@@H](C)CO)C(=O)c2cc(NC(=O)Cc3ccccc3)ccc2O1 | + | i | i | +
C[C@@H]1CCCCO[C@@H](CN(C)Cc2ccccc2)[C@H](C)CN([C@@H](C)CO)C(=O)c2cc(NC(=O)CCCN(C)C)ccc2O1 | i | i | i | i
COc1c(-c2ccccc2)oc2c(CC=C(C)C)c3c(c(OC)c2c1=O)C=CC(C)(C)O3 | i | i | i | i
C[C@@H]1CN([C@@H](C)CO)C(=O)c2cc(NS(=O)(=O)c3cccs3)ccc2O[C@@H](C)CCCCO[C@H]1CN(C)C(=O)CCC(F)(F)F | i | i | i | i
Cc1ccc2nsnc2c1NC(=O)COc1ccc(Br)cc1 | i | i | i | i
Cc1noc(C)c1NC(=O)Nc1ccc2c(c1)C(=O)N([C@@H](C)CO)C[C@@H](C)[C@@H](CN(C)C)OCCCC[C@@H](C)O2 | i | i | i | i
CC(C)(C)[C@@H]1C=C(C(=O)O)O[C@H](OCc2ccc(CO)cc2)C1 | i | i | i | +
COc1ccc(S(=O)(=O)N(C)C[C@H]2Oc3ccc(N(C)C)cc3CC(=O)N([C@H](C)CO)C[C@H]2C)cc1 | i | i | i | i
C[C@@H]1CCCCO[C@@H](CN(C)CC2CCCCC2)[C@H](C)CN([C@H](C)CO)C(=O)c2cc(NS(C)(=O)=O)ccc2O1 | i | i | i | +
CC(C)NC(=O)Nc1ccc2c(c1)C(=O)N([C@@H](C)CO)C[C@@H](C)[C@H](CN(C)Cc1ccccc1)OCCCC[C@@H](C)O2 | i | i | i | i
C[C@H](CO)N1C[C@H](C)[C@H](CN(C)S(=O)(=O)c2cccs2)Oc2c(NC(=O)c3ccc(-c4nccs4)cc3)cccc2C1=O | i | i | i | i
CC1CC[C@@]2(OC1)O[C@H]1CC3C4CC=C5C[C@@H](O[C@@H]6O[C@H](CO)[C@@H](O)[C@H](O)[C@H]6O)CC[C@]5(C)C4CC[C@]3(C)[C@@]1(O)[C@@H]2C (some centres not stated) | i | i | i | +
Cn1c(=O)oc2cc(S(=O)(=O)NCCC(=O)O)ccc21 | i | i | i | i
SMILES | c-Myc SMM | mut p53 SMM | STAT3 binder | NFkB SMM
C=C1C(=O)O[C@@H]2C[C@H](C)[C@@]3(O)C[C@H](O)[C@@](C)(C[C@@H](OC(=O)C(C)C)[C@@H]12)O3 | i | i | i | i
COC1CC(OC2C(C)OC(OC3C(C)OC(OC4C(C)OCC(OC5C(O)C(O[C@H]6CC[C@@]7(C)C(=CC[C@]8(O)C7CC(OC(=O)c7ccccc7)[C@@]7(C)[C@]8(O)CC[C@@]7(O)C(C)=O)C6)OC(CO)C5OC5OC(CO)C(O)C(O)C5O)C4OC)CC3OC)CC2OC)OC(C)C1O (some centres not stated) | + | i | i | +
CC(C)NC(=O)Nc1ccc2c(c1)C(=O)N([C@@H](C)CO)C[C@H](C)[C@@H](CN(C)S(=O)(=O)c1ccccc1)OCCCC[C@@H](C)O2 | + | i | i | +
C[C@@H]1CN([C@@H](C)CO)C(=O)c2cc(NC(=O)c3ccncc3)ccc2O[C@@H](C)CCCCO[C@@H]1CN(C)C(=O)Nc1ccccc1 | i | i | i | i
CC1OC(OCC2OC(OCC3(C)C(O)CCC4(C)C3CCC3(C)C4CCC4C5=CC(C)(C)CCC5(C(=O)O)CCC43C)C(O)C(O)C2O)C(O)C(O)C1O (configuration not stated) | + | i | i | +
COc1ccc2nc(Nc3nc(C)c(CCC(C)C)c(=O)[nH]3)nc(C)c2c1 | i | i | i | +
Cc1cc2c(CO)cc(O)cc2o1 | i | i | i | i
C[C@@H]1CCCCO[C@@H](CN(C)C(=O)Nc2ccccc2)[C@H](C)CN([C@@H](C)CO)C(=O)c2cc(NC(=O)C3CCCCC3)ccc2O1 | + | + | i | +
Cn1nnnc1SCCNC/C=C/c1ccccc1 | + | i | i | i
C[C@@H]1CN([C@@H](C)CO)C(=O)Cc2cc(N(C)C)ccc2O[C@H]1CN(C)S(=O)(=O)c1cccs1 | + | i | i | i
COc1ccc(C(=O)NC(c2ccc(OC)c(OC)c2)c2cc(Cl)c3cccnc3c2O)cc1 (configuration not stated) | i | i | i | i
C[C@H]1CN([C@@H](C)CO)C(=O)c2cccc(NC(=O)NC3CCCCC3)c2O[C@H]1CN(C)C(=O)NC1CCCCC1 | + | i | i | +
C[C@H](CO)N1C[C@H](C)[C@H](CN(C)C(=O)Nc2ccc(C(F)(F)F)cc2)OCCCC[C@H](C)Oc2ccc(NC(=O)Nc3ccc(F)cc3)cc2C1=O | i | i | i | +
C[C@H]1CCCCO[C@@H](CN(C)C(=O)C2CCCCC2)[C@@H](C)CN([C@@H](C)CO)C(=O)c2cc(NC(=O)Nc3ccccc3)ccc2O1 | + | i | i | +
